In PubChem BioAssay (NCI):
This is part of a sample that, as a whole, favours compounds with a hit. Of some 83,000 tested, about 20% had one in any assay.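 How to read the values: 0–100, growth inhibition (40 = 60% inhibited); 0, no net growth; -100 to 0, cell death (-40 = 40% of starting cells died; -100 = all dead).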 The source made the active and inactive calls. Rule for the calls: active = growth percent below 10; inactive = the rest.

system: HOP-92 NSCLC; test: NCI-60 one-dose screen, 48 h (100 = growth as untreated, 0 = no growth, -100 = all killed); conditions: 10 µM unless noted

Row | Compound | growth
1 | O=C(OCc1nc2nc(Cl)nc(N3CCOCC3)c2[nH]1)n1ccnc1 | -66.7% (active)
2 | Cn1c(COC(=O)NCCN2CCOCC2)nc2c(N3CCOCC3)nc(-c3ccccc3)nc21 | -62.8% (active)
3 | O=C1c2cccnc2C(=O)c2nc3cc(N4CCN(C5CC5)CC4)ccc3nc21 | 62.5% (inactive)
4 | CCCCCN1C=C/C(=C\C(=O)N(C)c2cccc3ccccc23)c2ccccc21 | 92.6% (inactive)
5 | COc1cc2nc(-c3ccc(C#N)cc3)[nH]c(=O)c2cc1OC | 127% (inactive)
6 | CN1CCN(c2cnc(C(=O)Nc3cc(F)cc4cccnc34)cn2)CC1 | 79.1% (inactive)
7 | CC(=O)OCC(=O)C1(O)C(C)CC2C3C=C(C)C4=Cc5c(cnn5-c5ccccc5)CC4(C)C3C(O)CC21C (configuration not stated) | -0.484% (active)
8 | CCCCCCN(C)Cc1ccc(OCCOc2ccc(CN(C)CCCCCC)cc2)cc1 | -9.72% (active)
9 | CCCCCCCCCCCCCCCCCCOc1ccccc1N | 78.7% (inactive)
10 | COc1cc(-c2nc3occn3c2-c2ccnc(NCCNS(=O)(=O)c3ccc(Cl)cc3)n2)ccc1F | 78.5% (inactive)
11 | Cc1nc2sc(C(=O)Nc3ccccc3)c(N)c2cc1C(=O)c1ccc(C(F)(F)F)cc1 | 116% (inactive)
12 | S=c1[nH]cccc1-c1nnc2n1Nc1nc3ccc(Cl)cc3cc1CS2 | 107% (inactive)
13 | CC(C)Cc1ccc(C(C)C(=O)NCc2c[nH]c3ccc(Cl)cc23)cc1 (configuration not stated) | 79.8% (inactive)
14 | Cc1c([N+](=O)[O-])cc(C(C)(C)C)cc1[N+](=O)[O-] | 96.4% (inactive)
15 | O=C(Nc1nc2ccc(C(=O)N3CCN(c4ccc(Cl)c(Cl)c4)CC3)cc2s1)c1ccc(NCCc2ccccc2)c([N+](=O)[O-])c1 | 91.7% (inactive)
16 | CS(=O)(=O)c1ccc(-c2cc3c(oc2=O)-c2ccccc2OC3O)cc1 (configuration not stated) | 38.1% (inactive)
17 | Cc1n[nH]c(C)c1-c1c(C)n[nH]c1C | -3.52% (active)
18 | CCCOc1nc(SCCC)nc2c1cnn2-c1ccccc1 | 98.2% (inactive)
19 | Fc1ccccc1CSc1ncnc2nc[nH]c12 | 122% (inactive)
20 | Nc1c(Cl)cc([N+](=O)[O-])cc1Br | 74.8% (inactive)
21 | NC(=O)CN1CCN(c2ccccc2Cl)CC1 | 103% (inactive)
22 | C=C(C)[C@H]1CC/C(C)=C/CC[C@]2(C)O[C@H]2CC/C(COC(=O)[C@@H](OC(C)=O)[C@H](NC(=O)c2ccccc2)c2ccccc2)=C\[C@@H]1O | 59.4% (inactive)
23 | C(=C\c1n(Cc2ccc3ccccc3c2)c(-c2ccccc2)c(-c2ccccc2)[n+]1Cc1ccc2ccccc2c1)/c1ccccc1 | -81.8% (active)
24 | Nc1c(C(=O)Nc2cccc3ccncc23)sc2nc3c(cc12)C(=O)CCC3 | 69.6% (inactive)

system: NCI-H522 lung; test: as above; conditions: 10 µM unless noted

Row | Compound | growth
25 | O=C(Nc1cccc(Cl)c1)Oc1c(Br)c(Br)c(Br)c(Br)c1Br | 58.8% (inactive)
26 | CN1CCN(Cc2ccc(NC(=O)c3cncc(C#Cc4cnccc4C(F)(F)F)c3)cc2C(F)(F)F)CC1 | 79.4% (inactive)
27 | CN(C)Cc1c(-c2ccccc2)[nH]c2ccccc12 | 82.5% (inactive)
28 | CCN(CC)CCCC(Nc1c2ccc(Cl)cc2nc2ccc(OC)cc12)c1ccc(Cl)cc1 (configuration not stated) | -68.7% (active)
29 | O=C(CNCCO)Nc1ccc2ncnc(Nc3ccc(OCc4cccc(F)c4)c(Cl)c3)c2c1 | 46.3% (inactive)
30 | CSc1nnc2c(=O)n(C)c(=O)n(C)c2n1 | 103% (inactive)
31 | C=CCn1c(SCC(=O)Nc2ccc(C(=O)/C=C/c3cc(OC)c(OC)c(OC)c3)cc2)nnc1-c1cc(-c2ccc(S(C)(=O)=O)cc2)nc2ccccc12 | 86.5% (inactive)
32 | CCNC(=O)c1[nH]cc(-c2ccc(OC)cc2)c1-c1cc(OC)cc(OC)c1 | 62.6% (inactive)
33 | COc1ccc(/C=N/C2=C(C#N)C(c3ccccc3[N+](=O)[O-])c3ccc4ccccc4c3O2)cc1 (configuration not stated) | 88.1% (inactive)
34 | COc1ccc(-c2nc(N/N=C/c3cccc(O)c3)nc(N3CCOCC3)c2C#N)cc1 | 79.1% (inactive)
35 | Cc1ccccc1-c1cc(Cc2ccc(F)cc2)c(=O)[nH]n1 | 95.1% (inactive)
36 | COC(=O)Nc1ccc(NC(=O)OC)cc1 | 73.6% (inactive)
37 | O=C1Nc2ccccc2/C1=N/c1nc(-c2ccc(Cl)cc2)cs1 | 50.1% (inactive)
38 | Clc1ccc(N2N=C(c3cccc(Nc4ccncc4)c3)CC2c2ccc(Br)cc2)cc1 (configuration not stated) | -13.2% (active)
39 | O=C(OCc1nc2nc(Cl)nc(N3CCOCC3)c2[nH]1)n1ccnc1 | -66% (active)
40 | Cn1c(COC(=O)NCCN2CCOCC2)nc2c(N3CCOCC3)nc(-c3ccccc3)nc21 | -44.6% (active)
41 | O=C1c2cccnc2C(=O)c2nc3cc(N4CCN(C5CC5)CC4)ccc3nc21 | -50.5% (active)
42 | CCCCCN1C=C/C(=C\C(=O)N(C)c2cccc3ccccc23)c2ccccc21 | 83.1% (inactive)
43 | COc1cc2nc(-c3ccc(C#N)cc3)[nH]c(=O)c2cc1OC | 104% (inactive)

Row | Compound | growth
44 | CN1CCN(c2cnc(C(=O)Nc3cc(F)cc4cccnc34)cn2)CC1 | 22% (inactive)
45 | CC(=O)OCC(=O)C1(O)C(C)CC2C3C=C(C)C4=Cc5c(cnn5-c5ccccc5)CC4(C)C3C(O)CC21C (configuration not stated) | 4.55% (active)
46 | CCCCCCN(C)Cc1ccc(OCCOc2ccc(CN(C)CCCCCC)cc2)cc1 | 35.3% (inactive)
47 | CCCCCCCCCCCCCCCCCCOc1ccccc1N | 3.78% (active)
48 | COc1cc(-c2nc3occn3c2-c2ccnc(NCCNS(=O)(=O)c3ccc(Cl)cc3)n2)ccc1F | 66.4% (inactive)
49 | Cc1nc2sc(C(=O)Nc3ccccc3)c(N)c2cc1C(=O)c1ccc(C(F)(F)F)cc1 | 89.1% (inactive)
50 | S=c1[nH]cccc1-c1nnc2n1Nc1nc3ccc(Cl)cc3cc1CS2 | 82.6% (inactive)
51 | CC(C)Cc1ccc(C(C)C(=O)NCc2c[nH]c3ccc(Cl)cc23)cc1 (configuration not stated) | 87.2% (inactive)
52 | Cc1c([N+](=O)[O-])cc(C(C)(C)C)cc1[N+](=O)[O-] | 60.2% (inactive)
53 | O=C(Nc1nc2ccc(C(=O)N3CCN(c4ccc(Cl)c(Cl)c4)CC3)cc2s1)c1ccc(NCCc2ccccc2)c([N+](=O)[O-])c1 | 75.9% (inactive)
54 | CS(=O)(=O)c1ccc(-c2cc3c(oc2=O)-c2ccccc2OC3O)cc1 (configuration not stated) | 92.7% (inactive)
55 | Cc1n[nH]c(C)c1-c1c(C)n[nH]c1C | -8.26% (active)
56 | CCCOc1nc(SCCC)nc2c1cnn2-c1ccccc1 | 3.95% (active)
57 | Fc1ccccc1CSc1ncnc2nc[nH]c12 | 54% (inactive)
58 | Nc1c(Cl)cc([N+](=O)[O-])cc1Br | 88.1% (inactive)
59 | NC(=O)CN1CCN(c2ccccc2Cl)CC1 | 92.3% (inactive)
60 | C=C(C)[C@H]1CC/C(C)=C/CC[C@]2(C)O[C@H]2CC/C(COC(=O)[C@@H](OC(C)=O)[C@H](NC(=O)c2ccccc2)c2ccccc2)=C\[C@@H]1O | 59.5% (inactive)
61 | C(=C\c1n(Cc2ccc3ccccc3c2)c(-c2ccccc2)c(-c2ccccc2)[n+]1Cc1ccc2ccccc2c1)/c1ccccc1 | -62.3% (active)
62 | Nc1c(C(=O)Nc2cccc3ccncc23)sc2nc3c(cc12)C(=O)CCC3 | -15.7% (active)
